Measured values as given in paper PMC11062922 (Nature Chemical Biology, 2023).
Where two headings read alike, the source gives them in different places.

Columns and labels:
Parameters in all cases: species or system human, MV4-11 + K-562 + COLO205 + SK-N-BE2 + OVCAR-8
CDK4 = conditions: read-out: apparent Kd, compound concentrations: 100 nM and 1000 nM (sheet 'Samples'), n = 1
CSNK1A1 = conditions: read-out: apparent Kd, n = 1
PIM2 = conditions: read-out: apparent Kd, compound concentrations: 100 nM and 1000 nM (sheet 'Samples'), n = 1
PRKAG1 = conditions: read-out: apparent Kd, n = 1
SYK = conditions: read-out: apparent Kd; compound concentrations: 100 nM and 1000 nM (sheet 'Samples'), CATDS: 3.0941649644307598E-2; n = 1
MAPK11 = conditions: read-out: apparent Kd, n = 1
PKN3 = conditions: read-out: apparent Kd; compound concentrations:100 nM and 1000 nM (sheet 'Samples'); n = 1
EPHB3 = conditions: read-out: apparent Kd; compound concentrations: 100 nM and 1000 nM (sheet 'Samples'), CATDS: 4.67907505867102E-2; n = 1
ADCK3 = conditions: read-out: apparent Kd, n = 1
CDK7 = conditions: read-out: apparent Kd; compound concentrations: 100 nM and 1000 nM (sheet 'Samples'), CATDS: 0.191679480220071; n = 1
PIK3CG = conditions: read-out: apparent Kd, compound concentrations: 100 nM and 1000 nM (sheet 'Samples'), n = 1
STK10 = conditions: read-out: apparent Kd; compound concentrations:100 nM and 1000 nM (sheet 'Samples'); n = 1
[1] = compound concentrations:100 nM and 1000 nM (sheet 'Samples')

## Clc1ccc(-c2nn3ncccc3c2-c2ccnc(Nc3ccccc3)n2)cc1 [GW829055X]
CDK4; CATDS: 3.2528026841687298E-2
  potency estimated from few doses: 1.96 µM
CSNK1A1; compound concentrations: 100 nM and 1000 nM (sheet 'Samples'), CATDS: 3.2884610425315097E-2
  potency estimated from few doses: 1.9 µM
PIM2; CATDS: 3.1911296970739501E-2
  potency estimated from few doses: 2.07 µM
PRKAG1; compound concentrations: 100 nM and 1000 nM (sheet 'Samples'), CATDS: 3.7997381036159197E-2
  potency estimated from few doses: 1.32 µM
SYK
  potency estimated from few doses: 2.27 µM

## Nc1c(C(=O)c2ccccc2)cnn1-c1ccc(F)cc1 [RO1151246-000]
MAPK11; [1]
  potency estimated from few doses: 1.42 µM
PKN3
  potency estimated from few doses: 2.07 µM

## Fc1ccc(-c2ncn(C3CCNCC3)c2-c2ccnc(Oc3ccc4c(c3)OCO4)n2)cc1 [SB-250715]
CSNK1A1; [1]
  potency estimated from few doses: 1.3 µM
MAPK11; [1]
  potency estimated from few doses: 0.0404 µM
PRKAG1; [1]
  potency estimated from few doses: 1.75 µM

## Fc1cccc(COc2ccc(Nc3ncncc3C#Cc3ccccc3)cc2Cl)c1 [GW651576X]
EPHB3
  potency estimated from few doses: 2.08 µM

## CCCN1CCC(Oc2cc(Nc3nc(Nc4cccc(F)c4C(N)=O)c4cc[nH]c4n3)c(OC)cc2Cl)CC1 [GSK1713088A]
ADCK3; compound concentrations: 100 nM and 1000 nM (sheet 'Samples'), CATDS: 0.349456505086152
  potency estimated from few doses: 0.604 µM
CDK7
  potency estimated from few doses: 1.74 µM

## Cc1ccc(NC(=O)c2ccc(Cl)cc2)cc1-c1ccc(C(=O)Nc2ccncc2)cc1 [GSK1398467A]
CDK4; CATDS: 0.17554209006480601
  potency estimated from few doses: 1.65 µM

## Cc1ccc(-n2nc(C(C)(C)C)cc2NC(=O)Nc2ccc(OCCN3CCOCC3)cc2)cc1 [BIRB0876BS]
ADCK3; [1]
  potency estimated from few doses: 0.0489 µM

## COc1ccc(-c2nn3ncccc3c2-c2ccnc(Nc3ccc4c(c3)OCCO4)n2)cc1 [GW827106X]
MAPK11; compound concentrations: 100 nM and 1000 nM (sheet 'Samples'), CATDS: 6.1190831662216998E-2
  potency estimated from few doses: 0.956 µM
PIK3CG; CATDS: 5.53437190113686E-2
  potency estimated from few doses: 1.18 µM

## Cc1ccc(CC(=O)N2CCc3cc(-c4cn(C)c5ncnc(N)c45)ccc32)cc1 [GSK2634758A]
CDK4; CATDS: 0.135917779714779
  potency estimated from few doses: 2.25 µM

## COc1cc(N2CCN(C(C)C)CC2)ccc1Nc1nc(Nc2cccc(F)c2C(=O)O)c2cc[nH]c2n1 [GSK1819799A]
PIM2; CATDS: 4.4865682499900299E-2
  potency estimated from few doses: 1.71 µM

## COc1cc2ncn(-c3cc(O[C@H](C)c4ccccc4Cl)c(C(N)=O)s3)c2cc1OC [GSK237701A]
STK10
  potency estimated from few doses: 0.574 µM

## COc1ccc(S(=O)(=O)NC2CCN(c3cc(C)nc(Nc4cccc(C#N)c4)n3)CC2)cc1.O=C(O)C(F)(F)F [GSK1653539A]
PIK3CG; CATDS: 0.32479738642046602
  potency estimated from few doses: 1.38 µM

## CN(C(=O)c1ccc(-c2cc(-c3c[nH]nc3-c3ccccn3)ccn2)cc1)C1CCOCC1 [GW810083X]
CSNK1A1; [1]
  potency estimated from few doses: 2.39 µM
